Records with an inconclusive call do not appear. Active and inactive are the calls of the source. The call rests on the fitted dose curve.
What was measured:
[1] = biological target: Acetylcholinesterase (Homo sapiens) (UniProt P22303); assay: Acetylcholinesterase (AChE) small molecule antagonists: colormetric cell-based qHTS assay (AID 1347395); further: nearly all actives have a fitted effect of over 30% in size; further: potency means the concentration at half of the fitted maximal effect
Method in brief: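 SH-SY5Y cells attached overnight, exposed to compound 30 min at 37 C, then given DTNB/acetylthiocholine; after 90 min at 37 C, colorimetric thiocholine read gives cellular AChE activity.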

[2] = biological target: Acetylcholinesterase (Homo sapiens) (UniProt P22303); assay: Acetylcholinesterase (AChE) small molecule antagonists: enzyme-based qHTS assay (AID 1347397); details: Potency: AChE enzyme activity inhibition; outcome: AChE enzyme activity inhibition; further: nearly all actives have a fitted effect of over 55% in size; further: potency means the concentration at half of the fitted maximal effect
Method in brief: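 Colorimetric DTNB read-out of thiocholine released from acetylthiocholine by recombinant human AChE (50 mU/mL as dispensed). Compounds were preincubated 30 min at RT before substrate/DTNB addition, with a 10 min RT reaction.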

[3] = biological target: Acetylcholinesterase (Homo sapiens) (UniProt P22303); assay: Acetylcholinesterase (AChE) small molecule antagonists: fluorescence cell-based qHTS assay (AID 1347398); details: Potency: AChE activity; outcome: AChE activity; further: nearly all actives have a fitted effect of over 50% in size; further: potency means the concentration at half of the fitted maximal effect
Method in brief: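 SH-SY5Y, 2,000 cells/well, attached overnight; cmpd 30 min 37 C; acetylthiocholine/Thiolite Green cocktail 40 min RT; fluorescence Ex/Em 490/520 nm.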

[4] = biological target: Acetylcholinesterase (Homo sapiens) (UniProt P22303); assay: Acetylcholinesterase (AChE) small molecule antagonists: enzyme-based qHTS assay with human liver microsomes (AID 1347399); details: Potency: qHTS inhibition; outcome: qHTS inhibition; further: nearly all actives have a fitted effect of over 60% in size
Method in brief: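 Recombinant human AChE (50 mU/mL in the enzyme mix) and human liver microsomes (0.25 mg/mL final) were preincubated with compound and NADPH (0.25 mg/mL final) for 30 min at 37 C. Acetylthiocholine/DTNB was then added; thiocholine was read colorimetrically after 10 min at room temperature.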

Measured: Potency

Sequence of Acetylcholinesterase (Homo sapiens) (P22303 whole entry, looked up): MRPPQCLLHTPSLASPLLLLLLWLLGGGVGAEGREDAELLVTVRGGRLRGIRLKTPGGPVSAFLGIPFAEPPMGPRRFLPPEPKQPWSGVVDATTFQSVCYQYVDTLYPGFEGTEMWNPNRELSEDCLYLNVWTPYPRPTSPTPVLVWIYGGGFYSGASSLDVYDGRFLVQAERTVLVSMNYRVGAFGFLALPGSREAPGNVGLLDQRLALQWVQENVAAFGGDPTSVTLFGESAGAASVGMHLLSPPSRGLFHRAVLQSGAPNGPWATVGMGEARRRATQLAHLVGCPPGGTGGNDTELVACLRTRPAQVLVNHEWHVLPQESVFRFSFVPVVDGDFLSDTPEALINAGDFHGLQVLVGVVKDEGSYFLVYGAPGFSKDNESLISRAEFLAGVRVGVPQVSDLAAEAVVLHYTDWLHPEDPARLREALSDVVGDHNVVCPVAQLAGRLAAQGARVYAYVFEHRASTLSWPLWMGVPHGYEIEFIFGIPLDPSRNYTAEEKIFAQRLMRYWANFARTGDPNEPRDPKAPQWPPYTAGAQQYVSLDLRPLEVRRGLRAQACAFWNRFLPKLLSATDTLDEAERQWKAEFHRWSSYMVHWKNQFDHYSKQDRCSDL

O=C(CCCl)NCCc1ccccc1
inactive: all assays above

C=CCON/C(CCC)=C1\C(=O)CC(C)(C)C(C(=O)OC)=C1O
inactive: all assays above

Cc1ccnc(N)c1
inactive: all assays above

CNC(=O)c1cnn(-c2nc(N)c3ncn([C@@H]4O[C@H](CO)[C@@H](O)[C@H]4O)c3n2)c1
inactive: all assays above

CCCCCc1ccc(N)cc1
inactive: all assays above

CCCCCCC#CC(=O)OC
inactive: all assays above

N#CC1(N)CCCCC1
inactive: all assays above

CCOC(=O)CCc1ccccc1
inactive: all assays above

C=C[Si](C)(C)O[Si](C)(C)C=C
inactive: all assays above

CC(=O)OCC(C)OC(C)=O (configuration not stated)
inactive: all assays above

COC(=O)NCCC[Si](OC)(OC)OC
inactive: all assays above

O=C(Oc1ccccc1)c1cccc(C(=O)Oc2ccccc2)c1
inactive: all assays above

CCOC(=O)/C=C(C)/C=C/C=C(C)/C=C/c1c(C)cc(OC)c(C)c1C
inactive: all assays above

COP(=O)(O)OP(=O)(O)OC
inactive: all assays above

C[Si](Cl)(c1ccccc1)c1ccccc1
inactive: all assays above

COC(=O)[C@]1(C)CCC[C@@]2(C)[C@H]1CC=C1C=C(C(C)C)CC[C@@H]12
inactive: all assays above

COc1cc(C=C2CCC/C(=C\c3ccc(O)c(OC)c3)C2=O)ccc1O
inactive: all assays above

CC(=O)Nc1ccc(OCCOCCOc2ccc(NC(C)=O)cc2)cc1
inactive: all assays above

CC(C)(C)c1csc(-c2cc3cc(OCc4ccccc4CC(=O)O)ccc3o2)n1
inactive: all assays above

CCCCCCCC/C=C\CCCCCCCC(=O)OCC
inactive: all assays above

Nc1ccc(NCCO)c([N+](=O)[O-])c1
inactive: [4]
active: [1] 35.6 µM | [2] 71 µM | [3] 35.6 µM

O=C1OC(=O)C2CCCCC12 (configuration not stated)
inactive: all assays above

Oc1cccc2c(O)cccc12
inactive: all assays above

NS(=O)(=O)c1cc2c(cc1Cl)NC(CSCc1ccccc1)=NS2(=O)=O
inactive: all assays above

NCc1ccco1
inactive: all assays above

CCN(CC)CCNC(=O)COc1ccc(Cl)cc1
inactive: all assays above

C[C@@H](c1ncncc1F)C(O)(Cn1cncn1)c1ccc(F)cc1F (some centres not stated)
inactive: all assays above

C=COCCOCCOCCOC=C
inactive: all assays above

Cc1ccco1
inactive: all assays above

NS(=O)(=O)c1ccccc1Cl
inactive: all assays above

Nc1ncnc2c1ncn2[C@H]1CC[C@@H](CO)O1
inactive: all assays above

CC(C)COC(=O)c1ccc(O)cc1
inactive: all assays above

C[C@H]1O[C@@H](O[C@H]2CC[C@@]3(C)[C@H](CC[C@@H]4[C@@H]3C[C@@H](O)[C@]3(C)[C@@H](C5=CC(=O)OC5)CC[C@]43O)C2)C[C@H](O)[C@@H]1O[C@H]1C[C@H](O)[C@H](O[C@H]2C[C@H](O)[C@H](O[C@@H]3O[C@H](CO)[C@@H](O)[C@H](O)[C@H]3O)[C@@H](C)O2)[C@@H](C)O1
inactive: all assays above

O=C1C(O)=C(O)C(=O)C(O)=C1O
inactive: all assays above

CCCc1ccc(O)c(OC)c1
inactive: all assays above

c1ccc(CN(Cc2ccccc2)Cc2ccccc2)cc1
inactive: all assays above

N#Cc1c(F)cccc1F
inactive: all assays above

Clc1cc(Cl)cc(Cl)c1
inactive: all assays above
